Assay [1] can be described thus: HepG2 liver cancer cell viability effects, profiling panel, resazurin fluorescence, 24 h, PK04 Diversity Set (AID 1172). Note: test concentration not given here. Particulars: higher = more signal.
Assay [2] in a line: basal S. cerevisiae growth modulation, no modifier, primary screen, OD600, strain BY4716, 24 h, basal condition (AID 1173). The conditions noted are these: OD600, 24 h, higher = more signal, called active from +8 up or from −8 down.
Assay [3] can be described thus: MM1S myeloma cell viability, profiling panel, resazurin fluorescence, basal, 24 h, PK04 Diversity Set (AID 1174).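 Note: MM1S multiple myeloma cell line; test concentration not given here.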 Particulars: higher = more signal, called active from +8 up or from −8 down. In general terms: Resazurin is reduced to fluorescent resorufin, in cell work by metabolically active cells.
The target of assay [4] is Dihydroorotate dehydrogenase (quinone), mitochondrial (Plasmodium falciparum (isolate 3D7)) (UniProt Q08210). The assay can be described thus: PfDHODH enzyme inhibitors, primary screen, biochemical, C-terminal His tag, absorbance 600 nm (AID 1175).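 Note: recombinant parasite enzyme with a five histidine tag at its C terminus; test concentration not given here.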 Particulars: DCIP absorbance 600 nm, higher = more signal, called active from +8 up or from −8 down.
A short description of assay [5]: P. aeruginosa biofilm formation inhibitors, primary screen, strain PAO1, LB-PBS medium, absorbance 600 nm (AID 1176). Note: test concentration not given here. Particulars: P. aeruginosa PAO1 growth/biofilm, A600, 12 h; higher = more signal.
The nature of assay [6]: S. cerevisiae RM11-1a growth modifiers, primary screen, strain RM11-1a, OD600, basal, 24 h (AID 1177).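 Note: cultures grown under basal conditions with no added stressor; test concentration not given here.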 Particulars: OD600, 24 h, higher = more signal, called active from +8 up or from −8 down.
Assay [7] is described as follows: E. coli acrAB mutant growth effects, primary screen, E. coli filamentation inducers, strain DRC39, OD650, 24 h (AID 1178).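 Note: growth measured as culture turbidity by optical density at 650 nm; test concentration not given here.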 Particulars: higher = more signal, called active from +8 up or from −8 down.
The nature of assay [8]: E. coli acrAB mutant growth effects, primary screen, E. coli filamentation inducers, strain DRC39, OD650, 48 h (AID 1179).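 Note: screen aims at cell division blockers that make cells filament.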 The conditions noted are these: E. coli DRC39 delta-acrAB growth, higher = more signal, called active from +8 up or from −8 down.
Assay [9] is described as follows: RPMI8226 myeloma cell viability, profiling panel, resazurin fluorescence, basal, 24 h, PK04 Diversity Set (AID 1180).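 Note: RPMI8826 multiple myeloma cell line at 5000 cells per well; test concentration not given here.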 The conditions noted are these: higher = more signal.
Assay [10] addresses E3 ubiquitin-protein ligase XIAP (Homo sapiens) (UniProt P98170). Description: XIAP binders, primary screen, biophysical, small-molecule microarray, fluorescence 635 nm (AID 1181).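 Note: score merges 667 nm emission and signal to noise over triplicate slides.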 Particulars: small-molecule microarray binding, higher = more signal.

In PubChem BioAssay one finds z-score and composite z-score data, which are given here for 10 compounds.

Calls of active or inactive are those of the source. Unless noted, the rule behind the calls is not given here.

Chain of E3 ubiquitin-protein ligase XIAP (Homo sapiens) (P98170 whole entry, looked up): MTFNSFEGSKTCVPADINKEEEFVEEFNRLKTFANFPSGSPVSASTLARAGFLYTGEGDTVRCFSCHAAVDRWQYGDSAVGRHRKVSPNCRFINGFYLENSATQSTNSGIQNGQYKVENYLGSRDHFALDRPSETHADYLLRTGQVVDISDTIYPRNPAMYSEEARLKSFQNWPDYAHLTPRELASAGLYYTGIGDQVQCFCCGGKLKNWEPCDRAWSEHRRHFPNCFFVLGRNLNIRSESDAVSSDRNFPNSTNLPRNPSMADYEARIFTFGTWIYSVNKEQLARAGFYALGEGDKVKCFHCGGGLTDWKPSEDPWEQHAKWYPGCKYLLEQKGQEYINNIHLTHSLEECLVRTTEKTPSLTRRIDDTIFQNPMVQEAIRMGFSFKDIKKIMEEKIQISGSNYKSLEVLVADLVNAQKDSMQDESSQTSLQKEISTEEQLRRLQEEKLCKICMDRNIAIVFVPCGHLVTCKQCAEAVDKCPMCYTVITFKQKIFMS
Chain of Dihydroorotate dehydrogenase (quinone), mitochondrial (Plasmodium falciparum (isolate 3D7)) (Q08210 whole entry, looked up): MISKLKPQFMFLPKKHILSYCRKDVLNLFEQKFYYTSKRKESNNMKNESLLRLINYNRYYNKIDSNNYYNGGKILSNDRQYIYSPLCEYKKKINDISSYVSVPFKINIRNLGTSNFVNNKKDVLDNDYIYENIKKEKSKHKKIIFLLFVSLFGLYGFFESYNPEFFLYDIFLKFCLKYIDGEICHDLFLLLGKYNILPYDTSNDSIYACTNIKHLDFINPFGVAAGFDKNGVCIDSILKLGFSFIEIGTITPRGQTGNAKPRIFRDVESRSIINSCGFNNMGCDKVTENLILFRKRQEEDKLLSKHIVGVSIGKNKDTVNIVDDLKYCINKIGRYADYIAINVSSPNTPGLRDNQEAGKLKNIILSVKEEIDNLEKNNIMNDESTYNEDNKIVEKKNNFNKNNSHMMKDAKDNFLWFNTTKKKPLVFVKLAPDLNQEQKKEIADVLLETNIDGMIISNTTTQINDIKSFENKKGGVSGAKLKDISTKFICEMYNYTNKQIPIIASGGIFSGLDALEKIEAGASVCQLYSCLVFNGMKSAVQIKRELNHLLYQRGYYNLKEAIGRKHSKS

With `NCCCCCNC(=O)[C@H]1C[C@H]2C(=O)N[C@@H](Cc3ccccc3)C(=O)N2[C@H]1c1cccc(OCCO)c1`, the z-score in assay [1] was 0.391; in assay [2] it was -1.84 (inactive); in [3], 1.04 (inactive); in [5] it was 0.022 (inactive); in assay [6] it was -0.439 (inactive); in assay [7], -0.154 (inactive). Further, the z-score in assay [8] was 0.496 (inactive); in assay [9], 0.953. For the same compound, the composite z-score is 0.884 (inactive) in assay [4] and -0.0599 in [10].

On to `CCCCC(=C=CC[C@@H](O)c1ccc(CO)o1)CCO`, for which the z-score in assay [1] was 1.15; in assay [2], -0.205 (inactive); in assay [3], -0.438 (inactive); in [5], 0.838 (inactive); in assay [6], 0.175 (inactive); in [7], 1.54 (inactive). For the same compound, the results for the z-score in assay [8] and in assay [9] were 1.12 (inactive) and 1.22, respectively. Moreover, the composite z-score is -0.594 (inactive) in [4] and 0.128 in assay [10].

As for `COC(=O)[C@@]1(Cc2ccccc2)[C@H]2c3cc(C(=O)N4CCCC4)n(Cc4ccc(O)c(OC)c4)c3C[C@H]2CN1C(=O)c1ccccc1`, the z-score in assay [1] is -1.82; in assay [2], 1.93 (inactive); in assay [3], -0.948 (inactive); in assay [5] it was 0.675 (inactive); in assay [6] it was 1.8 (inactive); in assay [7], -1.12 (inactive). Further, the z-score is -0.697 (inactive) in assay [8] and -2.74 in assay [9]. Also, the composite z-score in assay [4] is 0.05 (inactive); in assay [10], 0.224.

As to `COC(=O)c1c(CC[C@@H](CO)NC(=O)N[C@@H](Cc2ccccc2)Cn2cc(-c3ccccn3)nn2)oc(C(=O)N2CCOCC2)c1C(=O)OC`, the z-score in [1] was 0.482; in [2], -0.239 (inactive); in assay [3] it was 0.475 (inactive); in [5], -0.476 (inactive); in assay [6] it was 1.3 (inactive); in [7], 0.506 (inactive). The figures for the z-score in [8] and in [9] were 0.327 (inactive) and 0.277, respectively. Further, the composite z-score was 0.138 (inactive) in [4] and 0.23 in [10].

For `O=C1OCCC=C[C@H]2OC34C=CCN(Cn5nnc6ccccc65)C(=O)[C@H]3N(CCO)C(=O)[C@@H]4C12` (stereo not given in full), the z-score is 1.02 in [1]; 0.202 (inactive) in assay [2]; 0.542 (inactive) in assay [3]; 0.152 (inactive) in [5]; -0.18 (inactive) in assay [6]; -0.0287 (inactive) in assay [7]. The z-score in assay [8] was -0.249 (inactive); in assay [9], 0.0841. In addition, the composite z-score in assay [4] is -1.15 (inactive); in [10] it was -0.146.

For `COc1ccc(-c2cc3c(c(Cc4ccccc4)n2)[Si](C(C)C)(C(C)C)OC3)cn1`, the z-score is 0.177 in [1]; -0.652 (inactive) in assay [2]; -0.141 (inactive) in assay [3]; 0.0429 (inactive) in [5]; 2 (inactive) in assay [6]; 0.184 (inactive) in assay [7]. Moreover, the z-score in assay [8] was 0.0876 (inactive); in assay [9], 0.626. For the same compound, the composite z-score is 0.653 (inactive) in assay [4] and -0.0749 in assay [10].

Consider `CC(C)NC(=O)[C@@]1(Cc2ccccc2I)c2ccccc2C(=O)N(Cc2ccccc2Cl)[C@H]1c1ccc(CO)cc1`, for which the z-score was -0.344 in assay [1]; -0.673 (inactive) in assay [2]; 0.179 (inactive) in assay [3]; -0.103 (inactive) in [5]; 0.818 (inactive) in assay [6]; 0.107 (inactive) in [7]. Further, the z-score is -0.706 (inactive) in assay [8] and -0.0558 in [9]. The values for the composite z-score in assay [4] and in [10] were 0.0754 (inactive) and 0.0049, respectively.

Regarding `CCCCCN1CC=CC23O[C@@H]4C=CCOC(=O)[C@@H]4[C@H]2C(=O)N(C(C)CO)[C@@H]3C1=O` (stereo not given in full), the z-score in assay [1] is 0.0677; in [2], -0.738 (inactive); in assay [3] it was -0.278 (inactive); in [5], 0.77 (inactive); in assay [6] it was -1.16 (inactive); in assay [7] it was -0.232 (inactive). In addition, the z-score in assay [8] was -0.443 (inactive); in assay [9], 0.003. The figures for the composite z-score in [4] and in assay [10] were -0.478 (inactive) and -0.269, respectively.

On to `COC(=O)[C@@]1(Cc2ccccc2)[C@H]2c3cc(C(=O)N4CCCC4)n(Cc4c(CO)[nH]cc(C)c4=O)c3C[C@H]2CN1C(=O)c1ccccc1`, for which the z-score is -0.789 in [1]; 1.01 (inactive) in [2]; -0.74 (inactive) in [3]; 0.287 (inactive) in assay [5]; 0.624 (inactive) in [6]; -0.384 (inactive) in assay [7]. Also, the values for the z-score in assay [8] and in assay [9] were 0.156 (inactive) and -0.467, respectively. The composite z-score in [4] was 0.255 (inactive); in assay [10], 0.406.

Turning to `C=C(C(=O)CC[C@H](OC(C)=O)c1ccccc1OCCO)C(C)C`, the z-score in [1] was -1.64; in assay [2], -18.4 (active); in assay [3] it was -1 (inactive); in assay [5], -0.493 (inactive); in [6], -22.2 (active); in assay [7], -0.587 (inactive). Also, the z-score was -0.573 (inactive) in [8] and -1.62 in assay [9]. Further, the figures for the composite z-score in assay [4] and in assay [10] were -9.12 (active) and 0.42, respectively.
